Assay results as given in PubChem BioAssay AID2284357 (EPA ToxCast).
Results filed as inconclusive are left out. Active and inactive are the calls of the source. Rule for the calls: active = hit-call score of the fitted dose curve at least 0.9, where 1 is the maximum; inconclusive = response in the unintended direction; inactive = score below 0.9.

Tested on: zebrafish Androgen Receptor (AR), gene 100005148
Assay: ATG_zfAR_EcoTox2: Attagene TRANS-FACTORIAL EcoTox-2 HepG2 Assay for zebrafish Androgen Receptor (AR)
Description: ATG_EcoTox2 is a cell-based, multiplexed assay created by modifying the existing Attagene TRANS-FACTORIAL system to include a panel of nuclear receptors from some or all the following species: human (Homo sapiens), african clawed frog (Xenopus laevis), rainbow trout (Oncorhynchus mykiss), japanese medaka (Oryzias latipes), and zebrafish (Danio rerio). The ECOTOX2-FACTORIAL format uses HepG2, a human liver cell line, with measurements taken at 24 hours after chemical dosing in a 24-well plate. ATG_zfAR_EcoTox2 is one of 29 assay components calculated in the ATG_EcoTox2 assay. It is designed to make measurements of mRNA induction, a form of inducible reporter, as detected with fluorescence intensity signals by Reverse transcription polymerase chain reaction (RT-PCR) and Capillary electrophoresis technology.The assay endpoint ATG_zfAR_EcoTox2 was analyzed in the positive analysis fitting direction relative to DMSO as the negative control and baseline of activity. Using a type of inducible reporter, measures of mRNA for gain-of-signal activity can be used to understand the reporter gene at the transcription factor-level as they relate to the gene AR. Furthermore, this assay endpoint can be referred to as a primary readout, because this assay has produced multiple assay endpoints where this one serves a reporter gene function. To generalize the intended target to other relatable targets, this assay endpoint is annotated to the nuclear receptor intended target family, where the subfamily is steroidal.
Human liver HepG2 cells are transiently transfected with multiple reporter transcription units (MRTUs) in 6-well plates using FuGene 6 reagent (Roche; 3 ml FuGene/1 mg DNA). The MRTU constructs are regulated by a cis-regulating element (promoter). Each RTU expresses a GAL4-UAS that regulates the transcription of a nearby target reporter gene sequence. A major difference between the CIS and TRANS system is that in CIS activities of endogenous TFs are measured, whereas the TRANS assay evaluates changes in activities of exogenous, chimeric NR-Gal4 proteins. […] At the end of 24 hour incubation, total RNA was isolated using TriZol reagent (Invitrogen). The isolated RNA is then reverse-transcribed using oligo(dT) primer and Mo-MLV reverse transcriptase (Invitrogen) with DNAse I (Ambion) treatment for 30 min. The one-tenth of the produced cDNA was amplified by PCR using Taq DNA polymerase (Invitrogen) and two reporter sequence-specific primers. […] The fragments were purified using Qiaquick PCR columns (Qiagen), analyzed on an ABI 3130xL genetic analyzer (Applied Biosystems) with peak positions identified by using a set of X-rhodamine (ROX)-labeled MapMarker1000 molecular weight standards (BioVentures). […]

| SMILES | outcome |
| --- | --- |
| CCCCOCN(C(=O)CCl)c1c(CC)cccc1CC | inactive |
| O=C(O)C(F)(F)C(F)(F)C(F)(F)C(F)(F)C(F)(F)C(F)(F)C(F)(F)F | inactive |
| O=S(=O)(O)C(F)(F)C(F)(F)C(F)(F)C(F)(F)C(F)(F)C(F)(F)F | inactive |
| O=P(Oc1ccccc1)(Oc1ccccc1)Oc1ccccc1 | inactive |
